What follows are binders tested against AgAbp1 (assay: SPOT peptide array binding signal intensity (averaged, normalized) (arbitrary units (background-subtracted, floor 0; scale differs between SH3 domains)); higher = stronger binding of the SH3 domain to the peptide).
Procedure, shortened: (§1)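 GST-fused SH3 domains from four yeast species were expressed in E. coli BL21(DE3), purified on glutathione Sepharose and incubated at 10 μg/ml overnight at 4°C in TBS-based blocking buffer on cellulose membranes carrying synthetic 15-mer peptides, with cysteines replaced by serines. Bound protein was detected with anti-GST antibody, an HRP anti-mouse secondary and luminol, then imaged and quantified with Genespotter. Binding signal is the normalized, background-subtracted spot intensity averaged over replicates, in arbitrary units that differ between domains.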

Binder | SPOT peptide array binding signal intensity
SRSKPLPLTPNSKYN | 197

Each binder was assayed against AgBbc1 in the same assay as above.
Procedure, shortened: as §1

Binder | SPOT peptide array binding signal intensity
SRSKPLPLTPNSKYN | 15.2

Each binder was assayed against AgBem1-D1 in the same assay as above.
Procedure, shortened: as §1

Binder | SPOT peptide array binding signal intensity
SRSKPLPLTPNSKYN | 16

Each binder was assayed against AgBzz1-D1 in the same assay as above.
Procedure, shortened: as §1

Binder | SPOT peptide array binding signal intensity
SRSKPLPLTPNSKYN | 195

What follows are binders tested against AgBzz1-D2 in the same assay as above.
Procedure, shortened: as §1

Binder | SPOT peptide array binding signal intensity
SRSKPLPLTPNSKYN | 111

These binders were tested against AgCyk3 in the same assay as above.
Procedure, shortened: as §1

Binder | SPOT peptide array binding signal intensity
SRSKPLPLTPNSKYN | 1

What follows are binders tested against AgFus1 in the same assay as above.
Procedure, shortened: as §1

Binder | SPOT peptide array binding signal intensity
SRSKPLPLTPNSKYN | 6.5

What follows are binders tested against AgHof1 in the same assay as above.
Procedure, shortened: as §1

Binder | SPOT peptide array binding signal intensity
SRSKPLPLTPNSKYN | 24.2

The binders below were run against AgHse1 in the same assay as above.
Procedure, shortened: as §1

Binder | SPOT peptide array binding signal intensity
SRSKPLPLTPNSKYN | 10.5

The binders below were run against AgLsb1 in the same assay as above.
Procedure, shortened: as §1

Binder | SPOT peptide array binding signal intensity
SRSKPLPLTPNSKYN | 1

These binders were tested against AgLsb4 in the same assay as above.
Procedure, shortened: as §1

Binder | SPOT peptide array binding signal intensity
SRSKPLPLTPNSKYN | 9

What follows are binders tested against AgMyo5 in the same assay as above.
Procedure, shortened: as §1

Binder | SPOT peptide array binding signal intensity
SRSKPLPLTPNSKYN | ≤ 0

What follows are binders tested against AgNbp2 in the same assay as above.
Procedure, shortened: as §1

Binder | SPOT peptide array binding signal intensity
SRSKPLPLTPNSKYN | 8.5

These binders were tested against AgRvs167 in the same assay as above.
Procedure, shortened: as §1

Binder | SPOT peptide array binding signal intensity
SRSKPLPLTPNSKYN | 1.67

These binders were tested against AgSho1 in the same assay as above.
Procedure, shortened: as §1

Binder | SPOT peptide array binding signal intensity
SRSKPLPLTPNSKYN | 3200

What follows are binders tested against AgSla1-D1-D2 in the same assay as above.
Procedure, shortened: as §1

Binder | SPOT peptide array binding signal intensity
SRSKPLPLTPNSKYN | 21.5

These binders were tested against AgSla1-D3 in the same assay as above.
Procedure, shortened: as §1

Binder | SPOT peptide array binding signal intensity
SRSKPLPLTPNSKYN | 8.5

The binders below were run against CaAbp1-D1 in the same assay as above.
Procedure, shortened: as §1

Binder | SPOT peptide array binding signal intensity
SRSKPLPLTPNSKYN | 64

These binders were tested against CaAbp1-D2 in the same assay as above.
Procedure, shortened: as §1

Binder | SPOT peptide array binding signal intensity
SRSKPLPLTPNSKYN | 249

The binders below were run against CaBbc1 in the same assay as above.
Procedure, shortened: as §1

Binder | SPOT peptide array binding signal intensity
SRSKPLPLTPNSKYN | 30

The binders below were run against CaBem1-D1 in the same assay as above.
Procedure, shortened: as §1

Binder | SPOT peptide array binding signal intensity
SRSKPLPLTPNSKYN | 29.5

The binders below were run against CaBzz1-D1 in the same assay as above.
Procedure, shortened: as §1

Binder | SPOT peptide array binding signal intensity
SRSKPLPLTPNSKYN | 384

The binders below were run against CaBzz1-D2 in the same assay as above.
Procedure, shortened: as §1

Binder | SPOT peptide array binding signal intensity
SRSKPLPLTPNSKYN | 162

The binders below were run against CaCyk3 in the same assay as above.
Procedure, shortened: as §1

Binder | SPOT peptide array binding signal intensity
SRSKPLPLTPNSKYN | 4

The binders below were run against CaFus1 in the same assay as above.
Procedure, shortened: as §1

Binder | SPOT peptide array binding signal intensity
SRSKPLPLTPNSKYN | 83

What follows are binders tested against CaHof1 in the same assay as above.
Procedure, shortened: as §1

Binder | SPOT peptide array binding signal intensity
SRSKPLPLTPNSKYN | ≤ 0

These binders were tested against CaHse1 in the same assay as above.
Procedure, shortened: as §1

Binder | SPOT peptide array binding signal intensity
SRSKPLPLTPNSKYN | 8.25

These binders were tested against CaLsb1 in the same assay as above.
Procedure, shortened: as §1

Binder | SPOT peptide array binding signal intensity
SRSKPLPLTPNSKYN | 0.5

These binders were tested against CaLsb4 in the same assay as above.
Procedure, shortened: as §1

Binder | SPOT peptide array binding signal intensity
SRSKPLPLTPNSKYN | 10.5

These binders were tested against CaMyo5 in the same assay as above.
Procedure, shortened: as §1

Binder | SPOT peptide array binding signal intensity
SRSKPLPLTPNSKYN | 10

What follows are binders tested against CaNbp2 in the same assay as above.
Procedure, shortened: as §1

Binder | SPOT peptide array binding signal intensity
SRSKPLPLTPNSKYN | 19.5

What follows are binders tested against CaRvs167 in the same assay as above.
Procedure, shortened: as §1

Binder | SPOT peptide array binding signal intensity
SRSKPLPLTPNSKYN | 6.17

What follows are binders tested against CaRvs167-3 in the same assay as above.
Procedure, shortened: as §1

Binder | SPOT peptide array binding signal intensity
SRSKPLPLTPNSKYN | 2.75

Each binder was assayed against CaSho1 in the same assay as above.
Procedure, shortened: as §1

Binder | SPOT peptide array binding signal intensity
SRSKPLPLTPNSKYN | 3190

Each binder was assayed against CaSla1-D1-D2 in the same assay as above.
Procedure, shortened: as §1

Binder | SPOT peptide array binding signal intensity
SRSKPLPLTPNSKYN | 1430

The binders below were run against CaSla1-D3 in the same assay as above.
Procedure, shortened: as §1

Binder | SPOT peptide array binding signal intensity
SRSKPLPLTPNSKYN | 1.5

These binders were tested against ScAbp1 in the same assay as above.
Procedure, shortened: as §1

Binder | SPOT peptide array binding signal intensity
SRSKPLPLTPNSKYN | 332

The binders below were run against ScBbc1 in the same assay as above.
Procedure, shortened: as §1

Binder | SPOT peptide array binding signal intensity
SRSKPLPLTPNSKYN | 2.5

What follows are binders tested against ScBem1-D1 in the same assay as above.
Procedure, shortened: as §1

Binder | SPOT peptide array binding signal intensity
SRSKPLPLTPNSKYN | 8

The binders below were run against ScBzz1-D1 in the same assay as above.
Procedure, shortened: as §1

Binder | SPOT peptide array binding signal intensity
SRSKPLPLTPNSKYN | 98.5

What follows are binders tested against ScBzz1-D2 in the same assay as above.
Procedure, shortened: as §1

Binder | SPOT peptide array binding signal intensity
SRSKPLPLTPNSKYN | 89

Each binder was assayed against ScCyk3 in the same assay as above.
Procedure, shortened: as §1

Binder | SPOT peptide array binding signal intensity
SRSKPLPLTPNSKYN | 5

Each binder was assayed against ScFus1 in the same assay as above.
Procedure, shortened: as §1

Binder | SPOT peptide array binding signal intensity
SRSKPLPLTPNSKYN | 8

Each binder was assayed against ScHof1 in the same assay as above.
Procedure, shortened: as §1

Binder | SPOT peptide array binding signal intensity
SRSKPLPLTPNSKYN | ≤ 0

The binders below were run against ScHse1 in the same assay as above.
Procedure, shortened: as §1

Binder | SPOT peptide array binding signal intensity
SRSKPLPLTPNSKYN | 30

Each binder was assayed against ScLsb1 in the same assay as above.
Procedure, shortened: as §1

Binder | SPOT peptide array binding signal intensity
SRSKPLPLTPNSKYN | ≤ 0

Each binder was assayed against ScLsb2 in the same assay as above.
Procedure, shortened: as §1

Binder | SPOT peptide array binding signal intensity
SRSKPLPLTPNSKYN | 1

These binders were tested against ScLsb3 in the same assay as above.
Procedure, shortened: as §1

Binder | SPOT peptide array binding signal intensity
SRSKPLPLTPNSKYN | ≤ 0

What follows are binders tested against ScLsb4 in the same assay as above.
Procedure, shortened: as §1

Binder | SPOT peptide array binding signal intensity
SRSKPLPLTPNSKYN | 12

Each binder was assayed against ScMyo3 in the same assay as above.
Procedure, shortened: as §1

Binder | SPOT peptide array binding signal intensity
SRSKPLPLTPNSKYN | ≤ 0

The binders below were run against ScMyo5 in the same assay as above.
Procedure, shortened: as §1

Binder | SPOT peptide array binding signal intensity
SRSKPLPLTPNSKYN | 2

The binders below were run against ScNbp2 in the same assay as above.
Procedure, shortened: as §1

Binder | SPOT peptide array binding signal intensity
SRSKPLPLTPNSKYN | 20

What follows are binders tested against ScPex13 in the same assay as above.
Procedure, shortened: as §1

Binder | SPOT peptide array binding signal intensity
SRSKPLPLTPNSKYN | 39

The binders below were run against ScRvs167 in the same assay as above.
Procedure, shortened: as §1

Binder | SPOT peptide array binding signal intensity
SRSKPLPLTPNSKYN | 2.33

The binders below were run against ScSho1 in the same assay as above.
Procedure, shortened: as §1

Binder | SPOT peptide array binding signal intensity
SRSKPLPLTPNSKYN | 3960

The binders below were run against ScSla1-D1-D2 in the same assay as above.
Procedure, shortened: as §1

Binder | SPOT peptide array binding signal intensity
SRSKPLPLTPNSKYN | 156

The binders below were run against ScSla1-D3 in the same assay as above.
Procedure, shortened: as §1

Binder | SPOT peptide array binding signal intensity
SRSKPLPLTPNSKYN | 28.2

What follows are binders tested against SpAbp1-D1 in the same assay as above.
Procedure, shortened: as §1

Binder | SPOT peptide array binding signal intensity
SRSKPLPLTPNSKYN | 872

These binders were tested against SpBbc1 in the same assay as above.
Procedure, shortened: as §1

Binder | SPOT peptide array binding signal intensity
SRSKPLPLTPNSKYN | 6.5

These binders were tested against SpBzz1-D1 in the same assay as above.
Procedure, shortened: as §1

Binder | SPOT peptide array binding signal intensity
SRSKPLPLTPNSKYN | 578

These binders were tested against SpBzz1-D2 in the same assay as above.
Procedure, shortened: as §1

Binder | SPOT peptide array binding signal intensity
SRSKPLPLTPNSKYN | 1.25

What follows are binders tested against SpCyk3 in the same assay as above.
Procedure, shortened: as §1

Binder | SPOT peptide array binding signal intensity
SRSKPLPLTPNSKYN | 5

The binders below were run against SpHof1 in the same assay as above.
Procedure, shortened: as §1

Binder | SPOT peptide array binding signal intensity
SRSKPLPLTPNSKYN | 1490

Each binder was assayed against SpHof1-2 in the same assay as above.
Procedure, shortened: as §1

Binder | SPOT peptide array binding signal intensity
SRSKPLPLTPNSKYN | 1710

These binders were tested against SpHof1-3 in the same assay as above.
Procedure, shortened: as §1

Binder | SPOT peptide array binding signal intensity
SRSKPLPLTPNSKYN | 1310

What follows are binders tested against SpHse1 in the same assay as above.
Procedure, shortened: as §1

Binder | SPOT peptide array binding signal intensity
SRSKPLPLTPNSKYN | 37.5

What follows are binders tested against SpLsb1 in the same assay as above.
Procedure, shortened: as §1

Binder | SPOT peptide array binding signal intensity
SRSKPLPLTPNSKYN | 1

What follows are binders tested against SpLsb4 in the same assay as above.
Procedure, shortened: as §1

Binder | SPOT peptide array binding signal intensity
SRSKPLPLTPNSKYN | 17

The binders below were run against SpMyo1 in the same assay as above.
Procedure, shortened: as §1

Binder | SPOT peptide array binding signal intensity
SRSKPLPLTPNSKYN | 10.5

The binders below were run against SpNbp2 in the same assay as above.
Procedure, shortened: as §1

Binder | SPOT peptide array binding signal intensity
SRSKPLPLTPNSKYN | 11

What follows are binders tested against SpPex13 in the same assay as above.
Procedure, shortened: as §1

Binder | SPOT peptide array binding signal intensity
SRSKPLPLTPNSKYN | 5

The binders below were run against SpRvs167 in the same assay as above.
Procedure, shortened: as §1

Binder | SPOT peptide array binding signal intensity
SRSKPLPLTPNSKYN | 12.3

The binders below were run against SpSla1-D1-D2 in the same assay as above.
Procedure, shortened: as §1

Binder | SPOT peptide array binding signal intensity
SRSKPLPLTPNSKYN | 844

These binders were tested against SpSla1-D3 in the same assay as above.
Procedure, shortened: as §1

Binder | SPOT peptide array binding signal intensity
SRSKPLPLTPNSKYN | 0.5

Reference: the supplement of paper PMC4466140
